# PubChem BioAssay AID651871 (Sanford-Burnham Center for Chemical Genomics, 2012)
# Where “and” joins values, the source holds several entries; their conditions need not be identical. Equal values may be shown once.
# Tested on: HL-1
# Experiment: cardiomyocyte survival under oxidative or metabolic stress – cell-based, panel, H9c2 and HL-1, ATP luminescence, set 2, SAR follow-up (AID 651871);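 further: cells exposed to stressor for 2 h before ATP readout; reference of the scale not given here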
# Details: H9c2/HL-1 cardiomyocytes, 2-deoxyglucose stress, with 2-deoxyglucose, run 8, at 19.8 µM (top of the series)
structure (smiles),measurement,value
COc1ccc2c(c1OC)C(=O)N1c3ccccc3C(=O)N(Cc3cccc(Cl)c3Cl)C21 (stereo unspecified),activity (protection/inhibition),51.9% and 34.6%
